Compound activity as filed in PubChem BioAssay.
JMJD2A Tudor: inhibitors of human JMJD2A Tudor domain; O75164; AlphaScreen JMJD2A-Tudor / H3K4me3 peptide binding; Potency, µM (series often up to 114 µM), usual class: inhibitors; 390,000 compounds, 4.4% hits; AID 504339; also: nearly all actives have a fitted effect of over 50% in size
Target sequence (O75164 whole entry, looked up, the tested form may be a part): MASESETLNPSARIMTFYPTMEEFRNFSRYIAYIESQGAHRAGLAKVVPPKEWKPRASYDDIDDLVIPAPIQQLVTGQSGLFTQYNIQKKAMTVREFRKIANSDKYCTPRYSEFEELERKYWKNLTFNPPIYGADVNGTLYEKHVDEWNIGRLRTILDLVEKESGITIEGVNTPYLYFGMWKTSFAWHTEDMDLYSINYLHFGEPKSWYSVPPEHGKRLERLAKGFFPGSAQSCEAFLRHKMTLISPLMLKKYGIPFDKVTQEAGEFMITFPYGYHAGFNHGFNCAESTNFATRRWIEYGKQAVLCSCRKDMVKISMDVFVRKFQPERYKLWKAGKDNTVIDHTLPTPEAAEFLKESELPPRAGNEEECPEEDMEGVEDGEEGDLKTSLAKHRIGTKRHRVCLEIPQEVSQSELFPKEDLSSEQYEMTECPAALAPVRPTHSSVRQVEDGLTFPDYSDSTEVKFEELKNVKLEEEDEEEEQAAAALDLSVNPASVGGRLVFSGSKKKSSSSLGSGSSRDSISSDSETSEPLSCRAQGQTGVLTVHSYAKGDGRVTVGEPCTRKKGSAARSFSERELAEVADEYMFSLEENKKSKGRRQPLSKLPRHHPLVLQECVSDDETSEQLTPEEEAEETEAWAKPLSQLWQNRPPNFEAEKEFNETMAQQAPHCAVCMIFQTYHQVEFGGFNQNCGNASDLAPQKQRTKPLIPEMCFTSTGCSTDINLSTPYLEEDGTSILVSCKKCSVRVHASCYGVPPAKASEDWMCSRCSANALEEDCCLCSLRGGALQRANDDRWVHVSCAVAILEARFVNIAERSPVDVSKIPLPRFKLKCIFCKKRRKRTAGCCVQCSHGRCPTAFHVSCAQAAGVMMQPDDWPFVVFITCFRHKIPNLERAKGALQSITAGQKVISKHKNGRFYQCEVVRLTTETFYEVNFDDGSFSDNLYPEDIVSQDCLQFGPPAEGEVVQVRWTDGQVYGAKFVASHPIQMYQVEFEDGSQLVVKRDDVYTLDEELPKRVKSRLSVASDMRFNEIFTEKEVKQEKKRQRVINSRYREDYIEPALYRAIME
HP1b chromo inh: HP1-beta chromodomain-methylated histone interaction inhibition | P83916 | AlphaScreen HP1-beta / biotin-H3K9me3 peptide binding | Potency, µM (doses to about 114 µM), hits mostly inhibitors | 390,000 compounds, 0.56% hits; also: nearly all actives have a fitted effect of over 70% in size
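Compound inhibition of the preformed complex between 50 nM HP1-beta and 50 nM biotinylated H3K9me3 peptide was read by AlphaScreen. Buffer was PBS pH 7.4 with 0.01% Tween-20. Incubations ran 30 min at room temperature, with 10 ug/mL donor/acceptor beads.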
PLK1 PBD inh: PLK1 (human) polo-box domain binding inhibition; 360,000 compounds, 2.8% hits; Potency, µM, hits mostly inhibitors; Plk1 PBD binding of FITC phosphopeptide, fluorescence polarization; P53350; also: series mostly up to about 57 µM; nearly all actives have a fitted effect of over 65% in size
12-LOX inh: ALOX12 (human) lipoxygenase inhibition; P18054; Potency, µM (series often up to 108 µM), usual class: inhibitors; 580,000 compounds, 1.1% hits; purified 12hLO, xylenol orange hydroperoxide absorbance
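Purified human 12hLO (150 nM final) in 25 mM Hepes, 0.01% Triton X-100, pH 7.0 was preincubated 15 min at room temperature with compound. Then 40 uM arachidonic acid was added, 30 min. Hydroperoxide was read by Fe-XO absorbance ratio 573/405 nm.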
BAZ2B block: BAZ2B (human) inhibition; 360,000 compounds, 4.4% hits; AlphaScreen BAZ2B-H3K14Ac peptide displacement; Q9UIF8; Potency, µM (series often up to 114 µM), most hits filed as inhibitors; also: nearly all actives have a fitted effect of over 60% in size
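BAZ2B 50 nM plus b-H3(5-23)K14Ac 50 nM, PBS pH 7.4/0.01% Tween-20, 30 min RT; compound added (max 110 uM), 30 min RT; streptavidin donor/Ni-chelate acceptor beads 10 ug/mL final, 20 min dark; AlphaScreen read.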
G9a block: blocks human histone lysine methyltransferase G9a. G9a H3K9 monomethylation, AlphaScreen, 2 h. 350,000 compounds, 8.8% hits. Potency, µM (top dose mostly 102 µM), usual class: inhibitors; also: nearly all actives have a fitted effect of over 75% in size
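G9a (20 nM) was preincubated 15 min with compound, then reacted 2 h at room temperature with 500 nM biotin-H3K9 peptide and 20 µM SAM. Monomethyl-H3K9 detected by AlphaScreen using anti-H3K9me1 antibody.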
A number is an active result; 0 = inactive; ? = inconclusive; - = no result shown; ! = not confirmed by another sample; [ ] = remark or other dose. An excerpt weighted towards active compounds, which were near 9% of everything screened. Calls follow the shape of the dose curve; as a rule, active = well fitted curve in the direction sought with a large enough effect; inconclusive = small, poorly fitted or top-dose-only effect, or another doubt; inactive = no such curve, though single readings can be large; an effect the other way counts as inactive or inconclusive.

SMILES	JMJD2A Tudor	HP1b chromo inh	PLK1 PBD inh	12-LOX inh	BAZ2B block	G9a block
Cc1cc(Cl)ccc1OCC(=O)N[C@@H](Cc1ccccc1)c1nc2ccccc2[nH]1	0	0	0	?	56µM	?
Cc1ccc(N2C(=O)N(CC(=O)Nc3ccc(C)c(C)c3[N+](=O)[O-])C(=O)C2C)cc1 (stereo not drawn)	0	0	0	0	0	0
COc1ccc(NS(=O)(=O)c2ccc3nc(COc4cccc5ccccc45)[nH]c3c2)cc1	0	0	?	?	?	?
O=C1c2cccc3cccc(c23)C(=O)N1/N=C/c1ccc(O)cc1O	0	0	0	0	0	0
Cc1sc2ncnc(Sc3ccccc3C(=O)Nc3ccccc3Cl)c2c1C	0	0	0	?	0	3.5µM
Cc1c(C(=O)O)cccc1-n1c(C)cc(C=O)c1C	50.1µM	0	?	0	?	44.7µM
O=C(O)c1ccc(CNc2ccccc2C(=O)O)cc1	56.2µM	0	0	0	?	?
Cc1ccc(S(=O)(=O)NC(CC(C)C)C(=O)N2CCC(C)CC2)cc1 (stereo not drawn)	0	0	0	0	0	0
COc1cc(/C=C2\SC(=O)N(Cc3ccc(Cl)cc3)C2=O)cc([N+](=O)[O-])c1O	8.9µM	13µM	24µM	0	16µM	0
COc1ccc(NC(=O)CN2C(=O)NC3(CCCCCCC3)C2=O)cc1	0	0	0	0	0	0[0.501 µM]
CC(=O)NC1(C)CCCN(Cc2cccc(-c3c(C)noc3C)c2)C1 (stereo not drawn)	-	-	-	39.8µM	-	-
CC(C)C(=O)N1CCN(C(=O)N2CC3CC(C2)[C@H]2CCCC(=O)N2C3)CC1 (stereo partly drawn)	-	-	-	0	-	-
COC(=O)[C@@]1(Cc2ccc(F)cc2)[C@H]2c3cc(C(=O)N4CCCC4)n(CCc4c[nH]c5ccc(OC)cc45)c3C[C@H]2CN1C(=O)c1ccccc1	-	-	-	0	?	39.8µM
Cc1cccc(NC(=O)c2ccccc2NC(=O)C2CCCCC2)c1C	0	0	0	0	50µM	0[0.501 µM]
OC(C#CCCN1CCCCC1)(c1ccccc1)c1ccccc1	0	0	0	?	0	-
C#CCOCCOCCOCCNc1nc(N2CCN(C(=O)[C@H](CCCCN)n3cc([C@@H](N)CC(C)C)nn3)CC2)nc(N2CCN(C(=O)[C@H](CCCCN)n3cc([C@@H](N)CC(C)C)nn3)CC2)n1	0	0	0	-	?	?
C#CCOCCOCCOCCNc1nc(N2CCN(C(=O)[C@H](CCCCN)n3cc([C@@H](N)CO)nn3)CC2)nc(N2CCN(C(=O)[C@H](Cc3cc4ccccc4[nH]3)n3cc([C@@H](N)Cc4ccc(O)cc4)nn3)CC2)n1	-	-	-	-	32µM	0[12.7 µM]
CCOC(=O)CSC1=C(C#N)C(c2sccc2C)C(C(C)=O)=C(C)N1 (stereo not drawn)	0	0	27µM	0	0	0
COc1cc(CNCc2ccccn2)ccc1OCc1ccc(Cl)c(Cl)c1	?	0	0	0	?	50µM
COc1ccc(NC(=S)N(CCCN2CCCCC2)Cc2cccs2)cc1	0	0	0	0	0	?
COc1cccc(Cn2c(=O)c(-c3cn(C)c4ccccc34)nc3cnc(OC)nc32)c1	-	-	-	40µM	-	0[0.501 µM]
CCc1nnc(NC(=O)CSc2nnc(CSc3nc(C)cc(C)n3)o2)s1	0	0	0	0	0	39.8µM
CC(=O)Oc1ccc(C(=O)O)cc1OC(C)=O	0	0	0	0	?	0
Cc1ccccc1CNC(=O)CC(C)C	-	-	-	0	-	-
COc1ccc(OC)c(NC(=O)C2CCCN(S(=O)(=O)c3cccc4cccnc34)C2)c1 (stereo not drawn)	0	0	0	0	0	0
SMILES	JMJD2A Tudor	HP1b chromo inh	PLK1 PBD inh	12-LOX inh	BAZ2B block	G9a block
CCOC(=O)C1C2C=CC3(CN(Cc4cccs4)C(=O)C13)O2 (stereo not drawn)	0[11.4 µM]	0	17µM	0	0	0[12.7 µM]
CCOC(=O)CS(=O)(=O)c1nc(-c2ccccc2)cc(C(F)(F)F)n1	0	0	11µM	0	0	35µM
CN(Cc1cnc2nc(N)nc(N)c2n1)c1ccc(C(=O)N[C@@H](CCC(=O)O)C(=O)O)cc1	0	0	0	?	-	7.5µM!
CCOC(=O)c1c(C)[nH]c(C(=O)Cn2c(=O)c3c(ncn3CC)n(Cc3ccccc3)c2=O)c1C	0	0	0	0	0	8.91µM
O=C(O)c1ccccc1NCc1ccncc1	0	0	0	0	0	39.8µM
COc1cc(OC)c(OC)cc1/C=N/n1c(-c2n[nH]c3c2CCC3)n[nH]c1=S	3.2µM	0	?	0	0	1.6µM
COc1ccc(/C=C/C(=O)NC(=S)NNC(=O)c2cccs2)cc1OC	0	0	0	0	0	?
CN(C)/C=N/c1nc(Sc2ccc(C(F)(F)F)cc2[N+](=O)[O-])n[nH]1	0	0	0	0	0	0
NC(=O)CSc1nnc(-c2ccc(S(=O)(=O)N3CCCC3)cc2)o1	0	0	0	0	0	11µM
C=CCc1cc(/C=C2/NC(=O)NC2=O)cc(OCC)c1OCc1ccc(F)cc1	-	-	-	0	-	-
CCN=c1sc(C(=O)OC)cc(=O)n1CC	0	0	0	0	0	0
COc1ccc2cc(C3CC(c4ccco4)=NN3S(C)(=O)=O)c(Cl)nc2c1 (stereo not drawn)	0	?	0	35µM	?	-
CC(=O)N(C)c1ccc(N=Nc2c(C)[nH]n(-c3ccccc3)c2=O)cc1	?	?	0	?	?	35µM
O=C(Nc1ccc(Cl)cc1)Nc1csc([N+](=O)[O-])c1	0	0	0	?	0	0
Cc1[nH]c2ccc(-c3n[nH]c(=S)n3-c3ccc(Br)cc3)cc2c1C	0	0	?	0	?	0
CC(NC(=S)Nc1ccccc1Cl)C(c1cccs1)N1CCCC1 (stereo not drawn)	0	0	0	?	0	0
COc1ccc(-c2nc(SCC(=O)Nc3cccc(C(C)=O)c3)n[nH]2)cc1	0	0	-	0	0	0
COc1ccc(NC(=O)CC(C)NCCCN2CCCC2=O)cc1 (stereo not drawn)	17.8µM	?	0	0	?	56.2µM
CCc1ccccc1NC(=O)C1CCCN1S(=O)(=O)c1ccc(-c2ccc(=O)[nH]n2)s1 (stereo not drawn)	0	0	0	0	0	?
COc1cc(=O)n2c(c1C(=O)NCc1ccco1)CCN(C(=O)c1ccc(C)c(C)c1)CC2	-	-	-	0	-	-
CN1CCN(C(=S)c2ccc(N(C)C)cc2)CC1	0	?	10µM	0	0	?
Cc1ccc(NC(=O)CCCNC(=O)c2ccc(Cl)cc2)c(Br)c1	0	0	0	0	0	0[2.33 µM]
O=C(O)CN1C(=O)/C(=C/c2ccc(N3CCCCC3)o2)SC1=S	?	?	0	?	35µM	25µM
Cc1ccc(C(C)C)cc1OCC(=O)NNC(=O)Nc1ccccc1	0	0	0	0	0	79.4µM
CC1CCN(c2ccc(C(=O)O)cc2NS(=O)(=O)c2ccc(Br)cc2)CC1	0	0	?	?	0	28µM
N#C/C(=C/c1cc[nH]c1)C(N)=S	0	0	0	?	0	?
Cc1c(C(=O)Nc2ccc(N3CCOCC3)cc2)oc2ccccc12	56µM	0	0	0	0	?
Cn1cc(S(=O)(=O)NCCc2ccccc2)c(=O)n(C)c1=O	0	0	0	0	0	0
Cn1cccc1C(=O)N1C[C@@H](NC(=O)Nc2ccc(F)cc2F)C[C@H]1C(=O)N[C@H](Cc1c[nH]c2ccccc12)C(N)=O	-	-	-	0	-	-
CS(=O)(=O)C1=C(O)C(=O)N(CCCC(=O)O)C1c1ccccc1F (stereo not drawn)	50µM	0	0	?	0	0
